The source made the active and inactive calls. Rule for the calls: active = hit-call score of the fitted dose curve at least 0.9, where 1 is the maximum; inactive = score below 0.9.

This experiment is described as follows: CEETOX_H295R_PROG: CeeTox H295R High-throughput Steroidogenesis Assay for Progesterone (PROG) (AID 2283442).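 For AC50: human H295R adrenal cells primed with 10 µM forskolin before dosing.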 The following applies: actives raise or lower the signal. As to the method: CEETOX_H295R is a cell-based, multiplexed-readout assay that uses H295R, a human adrenal gland cell line, with measurements taken at 48 hours after chemical dosing in a 96-well plate.CEETOX_H295R_PROG is one of 23 assay component(s) measured or calculated from the CEETOX_H295R assay. It is designed to make measurements of hormone induction, a form of inducible reporter, as detected with absorbance signals by HPLC-MS-MS technology.Data from the assay component CEETOX_H295R_PROG was analyzed into 1 assay endpoint. This assay endpoint, CEETOX_H295R_PROG, was analyzed with bidirectional fitting relative to DMSO as the negative control and baseline of activity. Using a type of inducible reporter, gain or loss-of-signal activity using HPLC-MS-MS was used to understand synthesis of Progesterone in H295R cell line at 48hr of chemical exposure. To generalize the intended target to other relatable targets, this assay endpoint is annotated to the steroid hormone intended target family, where the subfamily is progestagens.
Cell culture and media preparation procedures were conducted in accordance with OECD Test No. 456 guidelines, with minor modifications. H295R cells (ATCC CRL-2128) were expanded for 5 passages and frozen in batches in liquid nitrogen. Prior to the steroidogenesis assay, H295R cells were thawed and passed at least 4 times. The maximum passage was 10. Cells were maintained in a 1:1 mixture of DMEM/F12 supplemented with 5ml/L ITS+ Premix (BD Bioscience) and 12.5 ml/L Nu-Serum (BD Bioscience). After seeding cells into 96-well plates at 50-60% confluency, cells were allowed to adhere overnight. Prior to chemical testing, culture medium was replaced with 175 uL medium containing 10 uM forskolin to stimulate steroidogenesis for 48 hours. Following prestimulation, forskolin medium was replaced with medium containing test chemical solubilized in DMSO (ensuring a final concentration of 0.1% DMSO). Test chemicals were incubated for 48 hours, then the medium was removed and split into 2 vials containing approximately 75uL each, and stored at -80 C prior to hormone analysis. For steroid quantification, media samples were shipped to OpAns, LLC (Durham, NC) on dry ice, and samples were thawed to room temperature prior to liquid-liquid extraction. Steroid hormones were extracted from media samples using methyl tertbutyl ether (MTBE). An extra derivatization with dansyl chloride was included for estrogen (estrone and estradiol) detection only. Steroid hormones were separated by HPLC, eluted using a reverse phase C18 gradient with electrospray positive ionization, followed by quantification by tandem mass spectrometry (MS/MS). Data were acquired on a MassHunter Workstation Acquisition version B03.01 (Agilent Technologies, Inc.) and processed using MassHunter Quantitative Analysis for QQQ. Accuracy was determined for each hormone analyte from 3 standards to determine upper and lower limits of quantification (ULOQ and LLOQ, respectively) using a 7-point standard curve. Precision and accuracy of the extraction and quantification methods were calculated as the percent relative standard deviation (%RSD) of the spiked standards and percent spiked standard recovered, respectively. The goal was to achieve 100% accuracy (i.e., recover all spiked-in standard at quantification with minimal loss during run time) and good precision (i.e., have %RSD <15% to ensure reproducibility). Test medium was removed following chemical exposure, and cell viability was evaluated in the same wells by MTT. MTT procedures were as follows: after removal of test medium, 500 uL of 0.5 mg/ml of 3-[4,5-dimethylthiazol-2-y]2,5-diphenyltetrazoliumbromide solution was added to the cells. Following a 4-hour incubation at 37 C and 5% CO2 to allow formazan-crystal formation, the MTT solution was removed and blue formazan salt crystals were solubilized using 500uL anhydrous isopropanol with shaking for 20 minutes. Absorbance was read at 570 and 650nm using a Packard Fusion microplate reader. […]
Regarding `S=C(NC1CCCCC1)NC1CCCCC1`, the compound was called inactive.

For the compound `O=C(C=Cc1ccccc1)OCc1ccccc1`, the AC50 – broadly, the concentration giving half of the maximal activity seen – was 14.6 µM (active). Take `CCOC(=O)Cc1cccc2ccccc12`: the AC50 was 24.9 µM (active).

With `CO[Si](CCC1CCC2OC2C1)(OC)OC` (stereo unspecified), the compound was classed as inactive. As for `C=COCCCC`, the result was inactive. As to `CCCCNc1ccc(NCCCC)c2c1C(=O)c1ccccc1C2=O`, the AC50 is 0.208 µM (active). `COCc1c(C(C)C)nc(C(C)C)c(/C=C/[C@@H](O)C[C@@H](O)CC(=O)O)c1-c1ccc(F)cc1`: the AC50 is 0.0067 µM (active). Turning to `Oc1ccc(Cl)cc1Cc1cc(Cl)ccc1O`, the result was inactive.

Turning to `CCCCCCCCCCCCCOP(=O)(O)O`, the result was inactive. For the compound `Cc1ccc(C(C)c2ccc(C)c(C)c2)cc1C`, the AC50 was 40.9 µM (active).

As for `C#CC1(O)CC[C@H]2[C@@H]3CCC4=CCCC[C@@H]4[C@H]3CC[C@@]21C` (stereo partly specified), the compound was classed as inactive.

In the case of `COc1ccc2nc(N)sc2c1`, the concentration at half-maximal activity (AC50) was 22.4 µM (active). For the compound `CCCCC/C=C\CCC=O`, the compound was called inactive. On the same count and under the same terms, the same measure for `O=C(Nc1ccccc1SSc1ccccc1NC(=O)c1ccccc1)c1ccccc1`: “inactive”.

For the compound `CN(C)c1ccc(C(=N)c2ccc(N(C)C)cc2)cc1`, the call was inactive.

Consider `COC(=O)c1c(C)cc(O)c(C)c1O`, for which the AC50 was 59.5 µM (active).

(Values after PubChem BioAssay (EPA / NIEHS).)
